# Experimental data: PubChem BioAssay (NCATS)
# Several values for one entry are separate records, joined by “and”; a condition that tells them apart may be missing. Equal values may be shown once. Records with an inconclusive call do not appear. Where a call stands in place of a potency, no number is given. The source holds several records for some structures; these can differ, active in one and inactive in another. Activity calls are given as the source filed them. Calls follow the shape of the dose curve; as a rule, active = well fitted curve in the direction sought with a large enough effect; inconclusive = small, poorly fitted or top-dose-only effect, or another doubt; inactive = no such curve, though single readings can be large; an effect the other way counts as inactive or inconclusive.
# Assays:
# [1] = biological target: Cytochrome P450 2C19 (Homo sapiens) (UniProt P33261); assay: qHTS Assay for Inhibitors and Substrates of Cytochrome P450 2C19 (AID 899); also: nearly all actives have a fitted effect of over 60% in size; also: potency is read from the fitted curve at half-maximal effect
# Chain of Cytochrome P450 2C19 (Homo sapiens) (P33261 whole entry, looked up): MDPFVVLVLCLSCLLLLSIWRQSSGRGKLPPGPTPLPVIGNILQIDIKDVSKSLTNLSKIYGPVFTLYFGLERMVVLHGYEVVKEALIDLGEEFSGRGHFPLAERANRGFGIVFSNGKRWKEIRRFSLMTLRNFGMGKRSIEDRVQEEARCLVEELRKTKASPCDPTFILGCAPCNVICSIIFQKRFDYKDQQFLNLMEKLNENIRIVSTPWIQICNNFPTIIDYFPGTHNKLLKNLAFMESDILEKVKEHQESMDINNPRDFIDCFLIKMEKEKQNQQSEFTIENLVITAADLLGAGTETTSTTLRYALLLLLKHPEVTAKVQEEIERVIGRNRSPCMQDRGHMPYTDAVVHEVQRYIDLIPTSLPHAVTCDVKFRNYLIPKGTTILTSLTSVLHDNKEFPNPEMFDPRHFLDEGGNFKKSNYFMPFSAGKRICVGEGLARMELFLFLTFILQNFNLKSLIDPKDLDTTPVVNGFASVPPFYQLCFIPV
# Outline: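 Reactions contain 5nM enzyme, 10uM Luciferin-H EGE (KM) and 50mM KPO4; compound preincubates 10 min at 37C, NADPH regeneration starts turnover for 60 min. Luminescence after detection reagent gives activity.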
# [2] = Confirmation and Secondary Assay for Modulators of Hemoglobin Beta Chain Splicing at IVS2 654 locus (AID 910);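 also: HeLa cells stably carrying EGFP split by mutant beta-globin IVS2-654 intron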
# Outline: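 Readout: per-well total peak green fluorescence (488 nm ex, 500–520 nm em) from objects 5–250 µm, reflecting correct splicing of an EGFP-654 reporter. Compounds were applied for 2 days at 37 °C to overnight-plated HeLa EGFP-654 cells; controls were DMSO and 500 nM IVS2-654 PNA.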
# [3] = Confirmation and Secondary Assay for Modulators of Hemoglobin Beta Chain Splicing at IVS2 705 locus (AID 930);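 also: HeLa cells stably expressing the EGFP-705 splicing reporter; GFP fluorescence per well restored by corrected splicing of the IVS2-705 intron in EGFP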
# Outline: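 Read-out: total peak GFP fluorescence per well (488 nm excitation, 500-520 nm emission) by laser-scanning cytometry. Cells: HeLa EGFP-705 splicing reporter, 2 days compound exposure in Optimem/2% FCS.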
# [4] = biological target: Cytochrome P450 2C9 (Homo sapiens) (UniProt P11712); assay: qHTS Assay for Inhibitors and Substrates of Cytochrome P450 2C9 (AID 883); also: nearly all actives have a fitted effect of over 60% in size; also: potency is read from the fitted curve at half-maximal effect
# Chain of Cytochrome P450 2C9 (Homo sapiens) (P11712 whole entry, looked up): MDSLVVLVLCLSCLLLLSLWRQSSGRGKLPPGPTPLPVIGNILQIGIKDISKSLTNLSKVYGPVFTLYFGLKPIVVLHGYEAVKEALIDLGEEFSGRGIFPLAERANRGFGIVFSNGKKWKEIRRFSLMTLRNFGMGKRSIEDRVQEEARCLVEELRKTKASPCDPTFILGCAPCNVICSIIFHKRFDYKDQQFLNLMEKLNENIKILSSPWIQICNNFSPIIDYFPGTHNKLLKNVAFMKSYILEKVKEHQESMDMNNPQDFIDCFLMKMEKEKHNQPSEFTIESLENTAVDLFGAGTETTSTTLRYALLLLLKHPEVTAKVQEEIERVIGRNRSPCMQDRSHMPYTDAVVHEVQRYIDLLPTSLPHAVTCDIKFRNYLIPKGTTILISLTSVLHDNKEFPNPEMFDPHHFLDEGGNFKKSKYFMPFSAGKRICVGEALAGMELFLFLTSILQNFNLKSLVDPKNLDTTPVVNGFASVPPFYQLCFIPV
# Outline: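 Turnover of Luciferin-H (100uM, KM) by 10nM human CYP2C9 was measured over 60 min at 37C with NADPH regeneration; inhibitors and some substrates reduce luminescence. Data normalized to sulphaphenazole 57uM.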
# [5] = biological target: Cytochrome P450 3A4 (Homo sapiens) (UniProt P08684); assay: qHTS Assay for Inhibitors and Substrates of Cytochrome P450 3A4 (AID 884); also: nearly all actives have a fitted effect of over 50% in size
# Chain of Cytochrome P450 3A4 (Homo sapiens) (P08684 whole entry, looked up): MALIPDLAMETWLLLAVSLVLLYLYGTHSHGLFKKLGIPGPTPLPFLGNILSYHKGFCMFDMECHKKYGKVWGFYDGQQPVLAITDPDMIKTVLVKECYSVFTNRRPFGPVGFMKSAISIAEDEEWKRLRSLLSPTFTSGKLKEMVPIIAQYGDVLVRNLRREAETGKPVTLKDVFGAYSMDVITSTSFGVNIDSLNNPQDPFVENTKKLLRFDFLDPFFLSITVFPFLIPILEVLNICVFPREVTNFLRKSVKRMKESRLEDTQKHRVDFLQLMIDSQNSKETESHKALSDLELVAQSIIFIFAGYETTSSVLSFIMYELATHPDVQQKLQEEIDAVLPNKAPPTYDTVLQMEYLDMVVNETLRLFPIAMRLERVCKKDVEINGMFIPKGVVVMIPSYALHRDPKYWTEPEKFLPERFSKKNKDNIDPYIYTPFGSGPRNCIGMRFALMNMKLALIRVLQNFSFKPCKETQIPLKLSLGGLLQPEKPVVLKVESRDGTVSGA
# Outline: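 20 nM human CYP3A4 with 25 uM Luciferin-PPXE (at KM) in 200 mM KPO4, preincubated 10 min with compound; NADPH regeneration started a 60 min RT reaction. Luciferin detected by luminescence, normalized to 57 uM ketoconazole as full inhibition.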
# [6] = biological target: Cytochrome P450 2D6 (Homo sapiens) (UniProt P10635); assay: qHTS Assay for Inhibitors and Substrates of Cytochrome P450 2D6 (AID 891); also: nearly all actives have a fitted effect of over 60% in size; also: potency is read from the fitted curve at half-maximal effect
# Chain of Cytochrome P450 2D6 (Homo sapiens) (P10635 whole entry, looked up): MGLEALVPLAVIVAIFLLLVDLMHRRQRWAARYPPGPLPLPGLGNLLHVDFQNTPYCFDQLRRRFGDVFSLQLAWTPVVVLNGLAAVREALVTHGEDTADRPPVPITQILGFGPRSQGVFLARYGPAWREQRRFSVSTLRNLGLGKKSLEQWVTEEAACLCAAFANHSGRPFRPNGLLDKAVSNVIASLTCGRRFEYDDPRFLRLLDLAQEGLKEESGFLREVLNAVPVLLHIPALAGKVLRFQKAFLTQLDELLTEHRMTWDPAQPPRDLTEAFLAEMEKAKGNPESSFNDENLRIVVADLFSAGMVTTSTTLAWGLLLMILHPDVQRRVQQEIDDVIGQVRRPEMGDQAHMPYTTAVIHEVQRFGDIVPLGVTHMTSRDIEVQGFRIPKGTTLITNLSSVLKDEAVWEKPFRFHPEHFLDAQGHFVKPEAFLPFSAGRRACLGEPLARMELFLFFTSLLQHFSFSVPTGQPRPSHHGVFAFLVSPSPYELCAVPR
# Outline: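 Human CYP2D6 (5 nM) with 30 uM Luciferin-ME EGE (at Km) in 100 mM KPO4, compound preincubated 10 min, then NADPH regeneration system for 60 min at room temperature. Luciferin read by luminescence; normalized to 1.43 uM quinidine.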
# [7] = biological target: Muscarinic acetylcholine receptor M1 (Rattus norvegicus) (UniProt P08482); assay: qHTS Assay for Antagonists of Acetylcholine Muscarinic M1 Receptor: Kinetic Measurement of Intracellular Calcium Response (AID 943);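 also: Fluo-4 calcium signal as peak divided by basal fluorescence over 4 min; nearly all actives have a fitted effect of over 75% in size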
# Chain of Muscarinic acetylcholine receptor M1 (Rattus norvegicus) (P08482 whole entry, looked up): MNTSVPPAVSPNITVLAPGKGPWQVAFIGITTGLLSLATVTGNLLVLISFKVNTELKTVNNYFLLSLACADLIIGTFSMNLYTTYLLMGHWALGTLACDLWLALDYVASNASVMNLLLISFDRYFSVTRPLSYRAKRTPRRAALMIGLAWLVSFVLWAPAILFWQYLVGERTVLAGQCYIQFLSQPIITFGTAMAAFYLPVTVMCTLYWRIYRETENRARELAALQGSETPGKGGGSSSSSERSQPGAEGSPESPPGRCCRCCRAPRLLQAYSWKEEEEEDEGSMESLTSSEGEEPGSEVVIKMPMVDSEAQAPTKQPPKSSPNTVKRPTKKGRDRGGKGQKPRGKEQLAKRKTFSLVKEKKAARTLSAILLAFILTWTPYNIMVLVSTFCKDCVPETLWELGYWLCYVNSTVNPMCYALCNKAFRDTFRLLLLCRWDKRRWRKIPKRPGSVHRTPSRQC
# Outline: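 Rat M1-CHO cells, 2000/well, overnight → Fluo-4 no-wash dye with probenecid, 1 h 37C → compound 10 min, room temp → basal read 6 s → carbachol EC80 (100 nM) → 4 min kinetic read; peak/basal.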
# [8] = biological target: Muscarinic acetylcholine receptor M1 (Rattus norvegicus) (UniProt P08482); assay: qHTS Assay for Antagonists of Acetylcholine Muscarinic M1 Receptor: Measurement of IP-One Response (AID 944); also: nearly all actives have a fitted effect of over 75% in size
# Outline: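 M1-CHO (rat), 2000 cells/well, overnight recovery; cpd 10 min; carbachol EC80 (200 nM), 30 min, HEPES buffer + 50 mM LiCl pH 7.4; IP-One HTRF, Ex 337, Em 620/665 nm.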
# [9] = biological target: Glutathione peroxidase 1 (Homo sapiens) (UniProt P07203); assay: Primary qHTS Assay for Inhibitors of Recombinant Selenoprotein Glutathione Peroxidase 1 (GPX1) (AID 1845191); also: nearly all actives have a fitted effect of over 65% in size
# Chain of Glutathione peroxidase 1 (Homo sapiens) (P07203 whole entry, looked up): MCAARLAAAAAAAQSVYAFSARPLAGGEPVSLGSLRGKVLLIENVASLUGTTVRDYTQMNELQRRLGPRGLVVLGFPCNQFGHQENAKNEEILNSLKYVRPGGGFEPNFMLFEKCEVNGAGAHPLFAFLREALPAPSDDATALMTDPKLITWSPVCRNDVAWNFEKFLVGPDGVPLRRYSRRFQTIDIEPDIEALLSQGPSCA
# Outline: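 10 nM GPX1 + cpd, 30 min RT; start w/ 1 mM GSH, 0.5 mM cumene hydroperoxide, 0.5 mM NADPH, 100 nM GR, 0.01% BSA; buffer 50 mM Tris-HCl pH 7.5, 2 mM EDTA, 150 mM NaCl; Fl 340/450, 0 & 15 min.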
# [10] = biological target: ATP-dependent 6-phosphofructokinase (Trypanosoma brucei brucei) (UniProt O15648); assay: qHTS Assay to Find Inhibitors of T. brucei phosphofructokinase: hit validation (AID 492961);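 also: luminescence reports ADP formed as PFK phosphorylates fructose-6-phosphate with ATP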
# Chain of ATP-dependent 6-phosphofructokinase (Trypanosoma brucei brucei) (O15648 whole entry, looked up): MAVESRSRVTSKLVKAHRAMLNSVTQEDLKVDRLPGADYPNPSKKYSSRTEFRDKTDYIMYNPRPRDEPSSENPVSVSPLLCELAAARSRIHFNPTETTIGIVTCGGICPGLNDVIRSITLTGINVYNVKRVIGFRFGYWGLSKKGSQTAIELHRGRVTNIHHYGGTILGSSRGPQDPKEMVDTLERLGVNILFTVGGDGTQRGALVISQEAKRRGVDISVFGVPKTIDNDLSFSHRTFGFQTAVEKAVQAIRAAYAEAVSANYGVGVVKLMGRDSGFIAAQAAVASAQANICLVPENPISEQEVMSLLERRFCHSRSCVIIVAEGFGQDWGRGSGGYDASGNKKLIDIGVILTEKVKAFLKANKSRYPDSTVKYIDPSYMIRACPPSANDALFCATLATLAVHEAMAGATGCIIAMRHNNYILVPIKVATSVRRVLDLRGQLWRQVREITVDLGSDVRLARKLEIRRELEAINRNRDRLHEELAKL
# Outline: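 Measures ADP output of PFK (1.25 nM) at 0.1 mM ATP, 0.5 mM F6P, pH 8.0 TEA buffer with 5 mM MgCl2. No-enzyme wells define full inhibition; uninhibited enzyme wells define zero.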
# 3D7 = assay: qHTS profiling for inhibitors of Plasmodium falciparum proliferation (AID 504749); also: nearly all actives have a fitted effect of over 60% in size; also: potency is read from the fitted curve at half-maximal effect; conditions: P. falciparum in erythrocytes, SYBR Green DNA, 72 h; series mostly up to 28.7 µM
# Outline: (§1)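 Infected RBCs, 0.3% parasitemia/2.5% Hct final; cpd 72 h, 37 C, 5% CO2; lysis buffer with saponin/triton/SYBR Green I, o/n RT dark; FI 485/535; norm. to artemisinin (0.29 uM) and DMSO.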
# CP192 = assay: as above; conditions: P. falciparum in erythrocytes, SYBR Green DNA, 72 h; series mostly up to 28.7 µM
# Outline: as §1
# CP201 = assay: as above; conditions: P. falciparum in erythrocytes, SYBR Green DNA, 72 h; series mostly up to 28.7 µM
# Outline: as §1
# DIV14 = assay: as above; conditions: P. falciparum in erythrocytes, SYBR Green DNA, 72 h; series mostly up to 28.7 µM
# Outline: as §1
# DIV17 = assay: as above; conditions: P. falciparum in erythrocytes, SYBR Green DNA, 72 h; series mostly up to 28.7 µM
# Outline: as §1
# GB4 = assay: as above; conditions: P. falciparum in erythrocytes, SYBR Green DNA, 72 h; series mostly up to 28.7 µM
# Outline: as §1
# P94_40 = assay: as above; conditions: P. falciparum in erythrocytes, SYBR Green DNA, 72 h; series mostly up to 28.7 µM
# Outline: as §1
# PC49 = assay: as above; conditions: P. falciparum in erythrocytes, SYBR Green DNA, 72 h; series mostly up to 28.7 µM
# Outline: as §1
# [11] = as above; conditions: P. falciparum in erythrocytes, SYBR Green DNA, 72 h, at 12.8 µM (top of the series)
# Outline: as §1
smiles,measurement,setting,value
CC1=C(\C=C/C(C)=C/C=C\C(C)=C\C(=O)O)C(C)(C)CCC1,Potency,[1],inactive and 5.01 µM (active) and 12.6 µM (active)
same,outcome,[2],inactive
same,outcome,[3],inactive
O=C(O)[C@H]1CN(CCCP(=O)(O)O)CCN1,Potency,[4],inactive
same,Potency,[5],inactive
same,Potency,[6],inactive
same,Potency,[1],inactive
same,Potency,[7],inactive
N[C@@H]1CCN(O)C1=O,Potency,[8],inactive
N[C@@H](C(=O)O)[C@H](CC(=O)O)c1ccc(Cl)cc1,Potency,[6],2.51 µM (active)
COc1cc(N)c(Cl)cc1C(=O)CCC1CCN(CCNS(C)(=O)=O)CC1,Potency,[4],0.251 µM (active)
COc1cc(N)c(Cl)cc1C(=O)OCCCN1CCCCC1,Potency,[6],0.126 µM (active)
CCCCCCCCCCCCC/C=C\[C@@H](O)[C@H](CO)NC(C)=O,Potency,[4],3.16 µM (active)
NC1(C(=O)O)C[C@H](C(=O)O)[C@H](C(=O)O)C1 (stereo not given in full),Potency,[4],6.31 µM (active)
same,Potency,[1],398 nM (active)
O=C(O)c1c2ccccc2cc2ccccc12,Potency,[5],inactive
same,outcome,[2],inactive
same,outcome,[3],inactive
N[C@@H](C(=O)O)c1ccc(C(=O)O)c(C(=O)O)c1,Potency,[6],7.94 µM (active)
same,Potency,[1],316 nM (active) and 3.16 µM (active)
N[C@H](C(=O)O)[C@@H]1C[C@@H]1C(=O)O,Potency,[8],inactive
C=CC1=C(C)C2=NC1=CC1=NC(=CC3=NC(=CC4=NC(=C2)C(C)=C4CCC(=O)O)C(CCC(=O)O)=C3C)C(C=C)=C1C.[Zn],Potency,[1],inactive
CNC(=O)[C@H]1O[C@@H](n2cnc3c(NCc4cccc(I)c4)nc(Cl)nc32)[C@H](O)[C@@H]1O,Potency,[9],inactive
CCOC(=O)C(CCc1ccccc1)NC1CCc2ccccc2N(CC(=O)O)C1=O (stereo not given),outcome,[2],inactive
same,outcome,[3],inactive
same,outcome,[10],inactive
same,Potency,3D7,inactive
same,Potency,CP192,inactive
same,Potency,CP201,inactive
same,Potency,DIV14,7.57 µM (active)
same,Potency,DIV17,10.7 µM (active)
same,Potency,GB4,15.1 µM (active)
same,Potency,P94_40,inactive
same,Potency,PC49,inactive
NC(N)=NCCC[C@@H](N)C(=O)O,Potency,[5],inactive
Nc1ncnc2c1ncn2[C@@H]1O[C@H](COP(=O)(O)OP(=O)(O)O)[C@@H](O)[C@H]1O,Potency,[5],inactive
N[C@H](C(=O)O)C1[C@H](C(=O)O)[C@H]1C(=O)O (stereo not given in full),Potency,[6],7.94 µM (active)
C[C@@H](C(=O)O)c1ccc(-c2ccccc2)c(F)c1,Potency,[1],631 nM (active)
same,outcome,[2],inactive
same,outcome,[3],inactive
same,outcome,[10],inactive
same,"activity, negative = inhibition",[11]; parasite line A,6.83% (inactive)
same,"activity, negative = inhibition",[11]; parasite line B,6.59% (inactive)
same,Potency,3D7,inactive
same,Potency,CP192,inactive
same,Potency,CP201,inactive
same,Potency,DIV14,inactive
same,Potency,DIV17,inactive
same,Potency,GB4,inactive
same,Potency,P94_40,inactive
same,Potency,PC49,inactive
COc1ccccc1N1CCN(CCCCN2C(=O)CCC2=O)CC1,Potency,[4],3.98 µM (active)
CC(C)(C)n1nc(-c2ccc(Cl)cc2)c2c(N)ncnc21,Potency,[9],inactive
NC1(C(=O)O)CC(C(=O)O)C1 (stereo not given),Potency,[5],inactive
Cc1ccc(-c2nn(C(C)(C)C)c3ncnc(N)c23)cc1,Potency,[9],inactive
